Test results published in PubChem BioAssay AID1159580 (chemical genetic matrix, 2015).
“And” between values parts separate entries of the source, which are not always exact repeats. Identical values can stand only once. Among all 5,500 compounds or so, about 2,000 (36%) were called active. Another 18% or so got no clear call; they are omitted. No stated cut-off is given here; in the data, active means normalized growth mostly below about 0.91 (no sharp cut-off); inconclusive means no clear call, values can overlap the other calls; inactive means mostly above about 0.92. This is one part of the list.

Experiment: chemical genetic growth profiling, strain panel (AID 1159580);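 further: tested at 20 µM; growth read once vehicle control cultures reached saturation at 30 °C; 1 = growth at the plate median or of vehicle wells; lower values mean less growth of the strain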
Conditions: S. cerevisiae deletion strains, growth OD

Measured: normalized growth

O=C(O)C1(O)C[C@@H](O)C(O)[C@H](O)C1 (stereo partly drawn)
inactive: locus YAL021C, strain ccr4, active compounds read low 0.984 | locus YAL026C, strain drs2, active compounds read low 0.985 | locus YAL030W, strain snc1, active compounds read low 0.987 | locus YBL061C, strain skt5, active compounds read low 0.968 | locus YBR009C, strain hhf1, active compounds read low 1 | locus YBR021W, strain FUR4, active compounds read low 1.01 | locus YBR023C, strain chs3, active compounds read low 0.97 | locus YBR171W, strain sec66, active compounds read low 0.983 | locus YBR229C, strain ROT2, active compounds read low 1 | locus YBR231C, strain swc5, active compounds read low 0.983 | locus YBR279W, strain paf1, active compounds read low 0.985 | locus YCL011C, strain gbp2, active compounds read low 0.978 | locus YCL016C, strain dcc1, active compounds read low 0.973 | locus YCL029C, strain bik1, active compounds read low 1.03 | locus YCL069W, strain vba3, active compounds read low 0.988 | locus YCR088W, strain abp1, active compounds read low 0.979 | locus YDL005C, strain med2, active compounds read low 0.957 | locus YDL035C, strain GPR1, active compounds read low 0.99 | locus YDL040C, strain nat1, active compounds read low 0.979 | locus YDL074C, strain BRE1, active compounds read low 1.04 | locus YDL101C, strain DUN1, active compounds read low 1.01 | locus YDL185W, strain tfp1, active compounds read low 1.02 | locus YDL192W, strain arf1, active compounds read low 1.02 | locus YDR001C, strain nth1, active compounds read low 0.975 | locus YDR069C, strain doa4, active compounds read low 0.993 | locus YDR101C, strain arx1, active compounds read low 1.02 | locus YDR137W, strain rgp1, active compounds read low 0.996 | locus YDR150W, strain NUM1, active compounds read low 1.01 | locus YDR159W, strain sac3, active compounds read low 1 | locus YDR162C, strain NBP2, active compounds read low 1.02 | locus YDR195W, strain ref2 0.959 | locus YDR297W, strain sur2, active compounds read low 0.995 | locus YDR318W, strain mcm21, active compounds read low 0.997 | locus YDR334W, strain swr1, active compounds read low 0.962 | locus YDR335W, strain msn5, active compounds read low 0.978 | locus YDR388W, active compounds read low 1.01 | locus YDR392W, strain spt3, active compounds read low 0.994 | locus YDR502C, strain sam2, active compounds read low 1.01 | locus YEL003W, strain gim4, active compounds read low 0.983 | locus YEL037C, strain rad23, active compounds read low 0.98 | locus YEL061C, strain CIN8 (second series), active compounds read low 0.98 | locus YEL061C, strain CIN8, active compounds read low 1.01 | locus YER015W, strain faa2, active compounds read low 0.975 | locus YER016W, strain bim1, active compounds read low 0.967 | locus YER110C, active compounds read low 1.02 | locus YER111C, strain swi4, active compounds read low 0.966 | locus YER155C, strain BEM2 (second series), active compounds read low 0.969 | locus YER155C, strain BEM2, active compounds read low 1 | locus YER167W, strain BCK2, active compounds read low 0.996 | locus YFR010W, strain ubp6, active compounds read low 0.992 | locus YGL078C, strain dbp3, active compounds read low 0.998 | locus YGL086W, strain mad1, active compounds read low 1.05 | locus YGL167C, strain pmr1, active compounds read low 0.976 | locus YGL173C, strain kem1, active compounds read low 0.973 | locus YGL227W, strain vid30, active compounds read low 0.979 | locus YGL240W, strain doc1, active compounds read low 0.975 | locus YGL248W, strain PDE1, active compounds read low 1 | locus YGL253W, strain hxk2, active compounds read low 0.989 | locus YGR135W, strain pre9, active compounds read low 1.01 | locus YGR229C, strain SMI1, active compounds read low 1.02 | locus YGR252W, strain gcn5, active compounds read low 0.954 | locus YHR013C, strain ard1, active compounds read low 0.964 | locus YHR027C, strain rpn1, active compounds read low 0.994 | locus YHR030C, strain SLT2, active compounds read low 1.01 | locus YHR079C, strain IRE1 (second series), active compounds read low 1.01 | locus YHR079C, strain IRE1, active compounds read low 1 | locus YHR094C, strain hxt1, active compounds read low 1.01 | locus YHR129C, strain ARP1, active compounds read low 1.01 | locus YHR142W, strain chs7, active compounds read low 0.982 | locus YHR200W, strain rpn10, active compounds read low 1.01 | locus YIL066C, strain RNR3, active compounds read low 1.01 | locus YIL073C, strain SPO22, active compounds read low 1.06 | locus YIL125W, strain kgd1, active compounds read low 1.02 | locus YIR030C, strain dcg1, active compounds read low 1.01 | locus YJL092W, strain hpr5, active compounds read low 0.979 | locus YJL095W, strain BCK1 (second series), active compounds read low 0.997 | locus YJL095W, strain BCK1, active compounds read low 0.993 and 1 | locus YJL115W, strain asf1, active compounds read low 0.974 | locus YJL129C, strain trk1, active compounds read low 0.984 | locus YJL134W, strain LCB3, active compounds read low 1.01 | locus YJL154C, strain vps35, active compounds read low 0.971 | locus YJL164C, strain tpk1, active compounds read low 0.981 | locus YJL166W, strain qcr8, active compounds read low 1.01 | locus YJL168C, strain set2, active compounds read low 1.01 | locus YJL187C, strain SWE1 (second series), active compounds read low 1.01 | locus YJL187C, strain SWE1, active compounds read low 0.98 | locus YJR043C, strain POL32, active compounds read low 1.01 | locus YJR066W, strain TOR1, active compounds read low 0.957 | locus YKL009W, strain mrt4, active compounds read low 1.01 | locus YKL068W, active compounds read low 1.01 | locus YKL085W, strain MDH1 (second series), active compounds read low 1.01 | locus YKL085W, strain MDH1, active compounds read low 1.01 | locus YKL160W, strain elf1, active compounds read low 0.978 | locus YKR001C, strain vps1, active compounds read low 1.04 | locus YKR026C, strain gcn3, active compounds read low 0.986 | locus YKR091W, strain srl3, active compounds read low 0.986 | locus YLL001W, strain dnm1, active compounds read low 0.962 | locus YLL026W, active compounds read low 0.978 | locus YLL041C, strain sdh2, active compounds read low 1 | locus YLR027C, strain aat2, active compounds read low 0.981 | locus YLR039C, strain RIC1, active compounds read low 1.07 | locus YLR058C, strain SHM2, active compounds read low 1.01 | locus YLR102C, strain apc9, active compounds read low 1.01 | locus YLR113W, strain HOG1, active compounds read low 1.02 | locus YLR221C, strain rsa3, active compounds read low 0.987 | locus YLR258W, strain gsy2, active compounds read low 0.973 | locus YLR262C, strain YPT6 (second series), active compounds read low 1.04 | locus YLR262C, strain YPT6, active compounds read low 1.1 | locus YLR268W, strain sec22, active compounds read low 1.04 | locus YLR320W, strain mms22, active compounds read low 0.974 | locus YLR330W, strain CHS5, active compounds read low 1 | locus YLR342W, strain FKS1 (second series), active compounds read low 1.01 | locus YLR342W, strain FKS1, active compounds read low 0.976 | locus YLR357W, strain rsc2, active compounds read low 0.995 | locus YLR370C, strain arc18, active compounds read low 0.992 | locus YLR371W, strain rom2, active compounds read low 1.02 | locus YLR384C, strain iki3, active compounds read low 0.983 | locus YLR418C, strain cdc73, active compounds read low 1.01 | locus YML016C, strain PPZ1, active compounds read low 1.01 | locus YML032C, strain rad52, active compounds read low 0.989 | locus YML120C, strain ndi1, active compounds read low 0.968 | locus YML124C, strain tub3, active compounds read low 1.01 | locus YMR058W, strain fet3, active compounds read low 0.964 | locus YMR078C, strain ctf18, active compounds read low 1.02 | locus YMR125W, strain sto1, active compounds read low 0.972 | locus YMR129W, active compounds read low 0.976 | locus YMR205C, strain PFK2, active compounds read low 0.984 | locus YMR223W, strain ubp8, active compounds read low 1 | locus YMR231W, strain pep5, active compounds read low 0.972 | locus YMR263W, strain SAP30, active compounds read low 1.01 | locus YMR307W, strain GAS1, active compounds read low 0.994 | locus YNL067W, strain RPL9B, active compounds read low 1.01 | locus YNL071W, strain lat1, active compounds read low 0.989 | locus YNL183C, strain NPR1, active compounds read low 0.953 | locus YNL209W, strain ssb2, active compounds read low 0.983 | locus YNL233W, strain BNI4, active compounds read low 1.01 | locus YNL248C, strain rpa49, active compounds read low 0.98 | locus YNL250W, strain rad50, active compounds read low 1.02 | locus YNL271C, strain bni1, active compounds read low 1.02 | locus YNL298W, strain CLA4, active compounds read low 1.02 | locus YNL307C, strain MCK1, active compounds read low 1.02 | locus YNL322C, strain KRE1 (second series), active compounds read low 0.969 | locus YNR049C, strain mso1, active compounds read low 0.963 | locus YNR052C, strain pop2, active compounds read low 0.999 | locus YOL012C, strain htz1 0.956 | locus YOL147C, strain pex11, active compounds read low 1.02 | locus YOR001W, strain rrp6, active compounds read low 1 | locus YOR061W, strain CKA2, active compounds read low 1.01 | locus YOR069W, strain VPS5, active compounds read low 1.01 | locus YOR070C, strain gyp1, active compounds read low 0.962 | locus YOR080W, strain dia2, active compounds read low 0.972 | locus YOR083W, strain WHI5, active compounds read low 0.981 | locus YOR106W, strain vam3, active compounds read low 1 | locus YOR136W, strain idh2, active compounds read low 1.03 | locus YOR144C, strain elg1, active compounds read low 1.02 | locus YOR184W, strain ser1, active compounds read low 1.01 | locus YOR231W, strain MKK1, active compounds read low 0.997 | locus YOR265W, strain rbl2, active compounds read low 0.989 | locus YOR270C, strain vph1, active compounds read low 1.03 | locus YOR290C, strain snf2, active compounds read low 0.992 | locus YOR316C, strain cot1, active compounds read low 1.01 | locus YPL051W, strain arl3, active compounds read low 0.992 | locus YPL055C, strain LGE1, active compounds read low 1.01 | locus YPL078C, strain atp4, active compounds read low 0.982 | locus YPL106C, strain sse1, active compounds read low 0.961 | locus YPL240C, strain hsp82, active compounds read low 1.01 | locus YPL241C, strain CIN2, active compounds read low 1.02 | locus YPL256C, strain CLN2, active compounds read low 0.992 | locus YPR119W, strain clb2, active compounds read low 1.01 | locus YPR141C, strain kar3, active compounds read low 1.01 | locus YPR163C, strain tif3, active compounds read low 1.03 | locus YPR167C, strain met16, active compounds read low 1.01 | strain wtn01, active compounds read low 1.05
